# In ChEMBL document CHEMBL1961873, “Compounds: GSK PKIS; Assays: Nanosyn kinase panel” (2012):
# “And” between values parts separate entries of the source, which are not always exact repeats. Equal values may be shown once.
# Key:
# [1] = biological target: RAC-alpha serine/threonine-protein kinase (Homo sapiens) (UniProt P31749); conditions: at 0.1 µM
# [2] = biological target: RAC-alpha serine/threonine-protein kinase (Homo sapiens) (UniProt P31749); conditions: at 1 µM
# [3] = biological target: RAC-beta serine/threonine-protein kinase (Homo sapiens) (UniProt P31751); conditions: at 0.1 µM
# Sequence of RAC-beta serine/threonine-protein kinase (Homo sapiens) (P31751 whole entry): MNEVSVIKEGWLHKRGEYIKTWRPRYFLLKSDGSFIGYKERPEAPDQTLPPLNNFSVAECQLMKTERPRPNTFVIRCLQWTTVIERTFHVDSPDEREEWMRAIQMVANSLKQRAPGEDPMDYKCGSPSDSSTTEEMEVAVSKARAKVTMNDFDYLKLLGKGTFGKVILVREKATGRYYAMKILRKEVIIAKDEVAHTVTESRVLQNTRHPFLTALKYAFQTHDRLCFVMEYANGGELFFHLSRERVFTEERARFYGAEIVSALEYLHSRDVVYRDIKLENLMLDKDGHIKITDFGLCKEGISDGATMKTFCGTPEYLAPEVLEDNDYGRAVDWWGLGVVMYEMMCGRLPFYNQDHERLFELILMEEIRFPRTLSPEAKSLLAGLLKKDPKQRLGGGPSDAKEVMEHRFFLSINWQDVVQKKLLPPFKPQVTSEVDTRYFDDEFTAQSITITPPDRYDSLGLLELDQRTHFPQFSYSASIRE
# [4] = biological target: RAC-beta serine/threonine-protein kinase (Homo sapiens) (UniProt P31751); conditions: at 1 µM
# [5] = biological target: RAC-gamma serine/threonine-protein kinase (Homo sapiens) (UniProt Q9Y243); conditions: at 0.1 µM
# Sequence of RAC-gamma serine/threonine-protein kinase (Homo sapiens) (Q9Y243 whole entry): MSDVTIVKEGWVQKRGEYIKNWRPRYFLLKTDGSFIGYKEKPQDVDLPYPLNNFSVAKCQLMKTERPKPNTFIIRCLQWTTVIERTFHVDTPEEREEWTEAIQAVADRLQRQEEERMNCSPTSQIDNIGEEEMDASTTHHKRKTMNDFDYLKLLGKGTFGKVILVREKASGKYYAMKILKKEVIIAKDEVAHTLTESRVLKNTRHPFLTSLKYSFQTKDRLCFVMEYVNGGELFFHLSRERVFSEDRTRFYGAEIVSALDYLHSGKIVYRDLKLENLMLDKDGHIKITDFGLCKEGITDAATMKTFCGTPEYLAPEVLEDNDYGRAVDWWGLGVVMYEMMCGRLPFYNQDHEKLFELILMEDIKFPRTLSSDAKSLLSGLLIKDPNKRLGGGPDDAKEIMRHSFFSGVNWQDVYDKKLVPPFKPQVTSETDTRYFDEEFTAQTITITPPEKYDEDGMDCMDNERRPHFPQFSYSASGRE
# [6] = biological target: RAC-gamma serine/threonine-protein kinase (Homo sapiens) (UniProt Q9Y243); conditions: at 1 µM
# [7] = biological target: G protein-coupled receptor kinase 6 (Homo sapiens) (UniProt P43250); conditions: at 0.1 µM
# Sequence of G protein-coupled receptor kinase 6 (Homo sapiens) (P43250 whole entry, looked up): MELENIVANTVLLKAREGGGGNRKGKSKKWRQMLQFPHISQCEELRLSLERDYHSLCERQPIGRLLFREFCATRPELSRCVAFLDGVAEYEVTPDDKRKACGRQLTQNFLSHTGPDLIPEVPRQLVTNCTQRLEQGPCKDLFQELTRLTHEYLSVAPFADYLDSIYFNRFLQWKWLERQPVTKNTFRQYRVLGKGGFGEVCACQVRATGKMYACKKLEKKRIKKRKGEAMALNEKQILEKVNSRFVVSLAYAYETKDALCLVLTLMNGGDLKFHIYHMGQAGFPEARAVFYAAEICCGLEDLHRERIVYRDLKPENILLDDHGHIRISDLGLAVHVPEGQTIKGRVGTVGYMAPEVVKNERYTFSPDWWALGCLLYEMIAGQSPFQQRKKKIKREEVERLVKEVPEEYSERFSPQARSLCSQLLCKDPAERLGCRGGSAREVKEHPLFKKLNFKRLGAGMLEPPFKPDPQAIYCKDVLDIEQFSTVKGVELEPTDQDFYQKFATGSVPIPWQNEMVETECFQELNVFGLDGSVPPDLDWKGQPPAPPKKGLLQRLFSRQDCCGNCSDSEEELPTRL
# [8] = biological target: G protein-coupled receptor kinase 6 (Homo sapiens) (UniProt P43250); conditions: at 1 µM
# [9] = biological target: T1, Rhodopsin kinase GRK7 (Homo sapiens) (UniProt Q8WTQ7); conditions: at 0.1 µM
# T1 sequence (whole entry): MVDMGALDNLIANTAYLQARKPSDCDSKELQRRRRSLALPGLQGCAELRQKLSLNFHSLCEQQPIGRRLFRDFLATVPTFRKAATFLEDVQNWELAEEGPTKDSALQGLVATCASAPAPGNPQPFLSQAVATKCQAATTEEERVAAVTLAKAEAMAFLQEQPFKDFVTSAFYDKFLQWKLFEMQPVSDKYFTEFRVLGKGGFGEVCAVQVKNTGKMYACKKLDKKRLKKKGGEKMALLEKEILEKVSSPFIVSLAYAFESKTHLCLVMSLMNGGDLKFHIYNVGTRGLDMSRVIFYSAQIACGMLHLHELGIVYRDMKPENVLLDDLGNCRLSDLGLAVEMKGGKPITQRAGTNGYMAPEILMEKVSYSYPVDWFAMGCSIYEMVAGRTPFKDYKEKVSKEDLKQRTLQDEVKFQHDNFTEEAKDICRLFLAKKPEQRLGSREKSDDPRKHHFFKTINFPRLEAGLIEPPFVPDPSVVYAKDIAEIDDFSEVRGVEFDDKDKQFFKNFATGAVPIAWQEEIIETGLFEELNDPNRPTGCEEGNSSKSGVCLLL
# [10] = biological target: T1, Rhodopsin kinase GRK7 (Homo sapiens); conditions: at 1 µM
# Sequence of RAC-alpha serine/threonine-protein kinase (Homo sapiens) (P31749 whole entry): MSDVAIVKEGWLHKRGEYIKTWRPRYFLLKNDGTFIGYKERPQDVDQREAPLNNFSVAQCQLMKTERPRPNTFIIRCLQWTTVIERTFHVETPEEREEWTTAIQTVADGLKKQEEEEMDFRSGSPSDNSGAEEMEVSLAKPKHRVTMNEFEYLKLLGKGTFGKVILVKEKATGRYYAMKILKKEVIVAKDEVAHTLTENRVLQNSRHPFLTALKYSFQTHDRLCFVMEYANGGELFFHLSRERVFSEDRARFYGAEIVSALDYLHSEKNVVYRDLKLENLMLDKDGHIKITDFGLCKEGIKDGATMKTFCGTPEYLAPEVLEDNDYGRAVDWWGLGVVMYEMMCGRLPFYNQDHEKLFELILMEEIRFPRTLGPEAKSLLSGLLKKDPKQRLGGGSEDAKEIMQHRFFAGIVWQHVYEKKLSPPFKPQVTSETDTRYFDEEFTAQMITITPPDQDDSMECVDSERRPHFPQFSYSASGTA
SMILES,inhibition [1],inhibition [2],inhibition [3],inhibition [4],inhibition [5],inhibition [6],inhibition [7],inhibition [8],inhibition [9],inhibition [10]
CCCNc1cccc(-n2ncc3c(N/N=C/c4ccncc4)ncnc32)c1,0.34%,-0.51%,0.22%,-0.08%,-0.05%,-1.08%,3.49%,3.97%,2.68%,4.45%
COc1cc(N2CCN(C(C)C)CC2)ccc1Nc1nc(Nc2cccc3ncccc23)c2cc[nH]c2n1,-0.64%,-0.94%,-0.9%,-0.32%,0.92%,0.55%,-0.14%,-0.02%,-2.45%,0.29%
Fc1cccc(COc2ccc(Nc3ncncc3C#Cc3ccccc3)cc2Cl)c1,0.45%,1.07%,1.28%,1.61%,0.72%,1.12%,7.01%,9.97%,5.2%,9.23%
COc1ccc(Nc2ncc(-c3ccccc3)o2)cc1OC,-0.43%,0%,-0.16%,0.11%,-0.29%,1.24%,-1.81%,-1.23%,-1.93%,1.56%
COc1cccc(-n2ncc3c(N/N=C/c4ccc(C(=O)NCCN(C)C)cc4)ncnc32)c1,0.53%,-4.74%,1.29%,-2.95%,1.33%,-1.17%,-2.74%,-7.47%,1.52%,-8.73%
O=C(O[C@H]1CN[C@H](C#Cc2cc3ncnc(Nc4ccc5c(cnn5Cc5ccccc5)c4)c3s2)C1)N1CCOCC1,-0.59%,-0.52%,-0.56%,-0.1%,-1.03%,0.11%,-0.66%,2.38%,2.39%,0.44%
FC(F)(F)CNc1nccc(-c2cnn3ncccc23)n1,0.05%,0.65%,1.43%,0.42%,0.5%,1.33%,-2.66%,-0.41%,3.21%,0.87%
CCN1CCC(C(=O)Nc2n[nH]c3nnc(-c4cccc(F)c4F)cc23)CC1,-0.41%,-1.03%,-1.1%,-0.35%,-1.17%,2.44%,-2.23%,1.97%,3.51%,-1.02%
O=C(O[C@H]1CN[C@H](C#Cc2cc3ncnc(Nc4ccc(OCc5cccc(F)c5)c(Cl)c4)c3s2)C1)N1CCOCC1,0.61%,0.67%,2.23%,2.72%,1.68%,1.6%,9.5%,13.6%,5.62%,16%
c1cnn2ncc(-c3ccnc(NCCCN4CCOCC4)n3)c2c1,0.48%,0.29%,1.29%,1.85%,1.38%,1.68%,4.92%,3.86%,20.1%,15.5%
N#Cc1ccc2c(-c3ccnc(NC4CC4)n3)c(-c3ccc(F)cc3)nn2c1,0.77%,-0.12%,0.14%,0.78%,0.56%,2.99%,1.67%,2.24%,4.35%,1.98%
COc1ccc2ncn(-c3cc(O[C@H](C)c4ccccc4C(F)(F)F)c(C(N)=O)s3)c2c1,-0.49%,-0.66%,-0.92%,-0.19%,0.16%,0.41%,-0.28%,1.33%,-1.81%,5.21%
CN1CCN(Cc2ccc(-c3cc4ncnc(Nc5ccc(OCc6cccc(F)c6)c(Cl)c5)c4s3)o2)CC1,2.3% and 0.84%,0.33% and 0.82%,1.77% and 3.25%,4.18% and 1.52%,0.53% and 1.8%,4.32% and 3.89%,-0.68% and 8.35%,-0.78% and 9.33%,9.19% and 5.43%,0.67% and 9.84%
CC(C)c1ccc(-c2cc(-c3c[nH]nc3-c3ccccn3)ccn2)cc1,0.13%,0.07%,-0.03%,0.06%,1.01%,0.29%,-1.41%,-0.19%,2.99%,1.48%
COC(=O)Nc1nc2ccc(Oc3ccc(NC(=O)Nc4cc(C(F)(F)F)ccc4F)cc3)cc2s1,-0.37%,-0.66%,-0.14%,-0.64%,1.34%,-0.4%,-1.28%,-1.53%,-0.68%,6.1%
CCOc1ccc2c(-c3ccnc(Nc4cc(OC)cc(C(F)(F)F)c4)n3)cnn2n1,0.02%,0.45%,0.01%,0.53%,0.18%,0.45%,2.38%,0.28%,-0.23%,16.9%

SMILES,inhibition [1],inhibition [2],inhibition [3],inhibition [4],inhibition [5],inhibition [6],inhibition [7],inhibition [8],inhibition [9],inhibition [10]
CS(=O)(=O)CCNCc1ccc(-c2ccc3ncnc(Nc4ccc(OCc5cccc(C(F)(F)F)c5)cc4)c3c2)o1,0.68%,0.01%,0.73%,1.64%,0.95%,2.79%,6.2%,3.84%,8.32%,0.47%
CC1=C(C(=O)Nc2ccc3[nH]nc(C)c3c2)C(c2ccc(C(F)(F)F)cc2)CC(=O)N1 (stereo not given),1.17%,1.18%,0.84%,1.11%,0.54%,2.53%,3.68%,14.7%,0.8%,-5%
CN(c1ccc(NC(=O)NCCN2CCOCC2)cc1)c1ccnc(Nc2ccc(CS(C)(=O)=O)cc2)n1,0.71%,-0.42%,0.78%,0.37%,0.73%,0.19%,4.41%,7.67%,3.45%,5.28%
CS(=O)(=O)Nc1ccc(-c2ccc3c(NC(=O)C4CC4)n[nH]c3c2)cc1,1.74%,2.3%,1.58%,4.27%,3.61%,0.93%,2.24%,1.55%,5.28%,2.36%
CS(=O)(=O)Nc1ccc(-c2cc(-c3ccccc3)cc(C(N)=O)c2N)cc1,0.58%,-0.28%,0.22%,1.28%,-0.36%,2.53%,1.1%,1.69%,7.08%,1.49%
CNC(=O)c1cncc(/C=C/c2ccccc2C)c1,0.63%,1.08%,2.41%,2.34%,1.3%,1.52%,3.92%,8.41%,3.15%,0.44%
CC1=C(C(=O)Nc2ccc3[nH]ncc3c2)C(c2ccc(F)cc2)N=C(c2ccc(C(F)(F)F)nc2)N1 (stereo not given),0.83%,1.06%,1.39%,1.43%,1.44%,1.68%,3.1%,-2.54%,0.19%,-2.93%
CCn1c(-c2nonc2N)nc2cncc(C(=O)NCCNC)c21,1.98%,17.7%,3.28%,10.5%,4.31%,26.2%,-0.59%,5.57%,9.46%,7.46%
COc1cc(Nc2ncc(-c3ccccc3)o2)cc(OC)c1,1.36%,1.33%,1.9%,2.08%,0.79%,3.26%,0.04%,-0.63%,19.2%,18.7%
NS(=O)(=O)c1ccc(N/N=C2\C(=O)Nc3cccc(CCc4ccncc4)c32)cc1,0.52%,0.04%,-0.35%,0.27%,0.45%,1.65%,0.11%,1.61%,7.3%,5.05%
O=C(O[C@H]1CN[C@H](C#Cc2cc3ncnc(Nc4ccc5c(ccn5Cc5cc(F)ccc5F)c4)c3s2)C1)N1CCOCC1,0.34%,1.4%,1.89%,1.81%,0.84%,0.51%,3.43%,5.16%,3.33%,3.94%
Nc1nccc(-c2c(-c3ccc(F)cc3)ncn2C2CCNCC2)n1,-2.52% and -0.57%,-1.44% and -0.36%,-2.1% and -0.23%,-2.04% and 0.22%,-2.91% and 1.34%,-1.79% and 2.95%,-0.3% and 1.54%,1.28% and -0.27%,-9.73% and -0.04%,-3.87% and -0.11%
N#Cc1cccc(Nc2ncc(-c3ccccc3)o2)c1,0%,-0.69%,0.15%,0.75%,0.9%,-0.1%,5.37%,8.61%,2.76%,11.2%
Cc1cc(O)cc(C)c1/C=C/c1cncc(C(=O)OC(C)(C)C)c1,0.38%,0.97%,1.75%,0.98%,1.33%,1.34%,2.27%,2.46%,7.07%,6.87%
Cc1cc(O)cc(C)c1/C=C/c1cncc(C(N)=O)c1,0.41%,1.41%,1.8%,1.63%,1.06%,1.18%,2.81%,0.48%,0.88%,-1.37%
